KDM5B inhibitor: blocks human KDM5B histone demethylase activity; Q9UGL1; KDM5B demethylase, FDH-coupled NADH fluorescence (FDH is formaldehyde dehydrogenase); Potency, µM (top dose mostly 57.7 µM), actives largely listed as inhibitors; hit rate 2.6% among 220,000; AID 1347165; note: potency is the fitted concentration of half-maximal effect; 0% is about no effect; nearly all actives have a fitted effect of over 70% in size
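Measured: NADH fluorescence change, 30 min, RT. System: KDM5BΔAP 200 nM final, H3K4me3 peptide, α-KG, Fe(II), ascorbate, NAD⁺ plus FDH, pH 7.5 HEPES. Compounds: titrated, 10 min pre-incubation with enzyme.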
IP6K1 inhibitor: blocks human inositol hexakisphosphate kinase 1. activity change, % (series mostly up to about 58 µM). hit rate 0.81% among 140,000. IP6K1 kinase, ADP-Glo luminescence, 2 h; active compounds read low; in the data active = activity change below about -25%; note: % is set by controls: 0 for no effect and ±100 for the full control effect
Target sequence (Q92551 whole entry, looked up): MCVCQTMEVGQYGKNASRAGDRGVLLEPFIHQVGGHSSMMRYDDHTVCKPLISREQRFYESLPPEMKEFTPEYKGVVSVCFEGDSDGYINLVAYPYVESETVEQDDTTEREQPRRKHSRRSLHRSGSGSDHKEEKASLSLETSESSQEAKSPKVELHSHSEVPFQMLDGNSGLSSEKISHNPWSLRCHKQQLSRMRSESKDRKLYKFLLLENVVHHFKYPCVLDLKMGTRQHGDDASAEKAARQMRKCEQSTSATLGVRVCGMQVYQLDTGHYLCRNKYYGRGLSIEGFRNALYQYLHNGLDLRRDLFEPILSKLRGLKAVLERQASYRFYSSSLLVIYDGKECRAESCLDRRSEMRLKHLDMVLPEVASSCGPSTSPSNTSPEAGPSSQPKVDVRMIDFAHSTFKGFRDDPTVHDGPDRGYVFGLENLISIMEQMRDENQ
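ADP-Glo luminescence measures ADP made by human IP6K1 during a 2 h RT reaction with ATP/IP6 (mix at 1.3 mM/130 uM); top library doses 57.5 and 19.1 uM final.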
IP6K1 inh cnf: human IP6K1 inhibition, confirmatory. shares compounds with IP6K1 inhibitor. recombinant IP6K1 kinase, ADP-Glo luminescence, 2 h. Potency, µM (doses to about 49 µM), for inactives: top-dose activity change, negative = inhibition, hits mostly inhibitors. hit rate 13% among 1,200. AID 1645852; note: potency is the fitted concentration of half-maximal effect; % is set by controls: 0 for no effect and ±100 for the full control effect; nearly all actives have a fitted effect of over 65% in size
The depositor's hits bear a star. The list is not random: actives were taken first. Their share in the collection is about 2.8%. Unless noted, calls come from the whole dose curve; as a rule, active = well fitted inhibition curve with a large enough effect; inconclusive = small, poorly fitted or top-dose-only effect; inactive = no such curve, though single readings can be large or run the other way.

For CN(c1ccccc1)c1cc(=O)c2ccnc(-c3cncnc3)c2o1 the results were KDM5B inhibitor inconclusive, IP6K1 inhibitor -26* and IP6K1 inh cnf 8%.
Screening Cc1ccc(-n2nc(-c3c(C)nc4scc(CC(=O)NCC(C)C)n4c3=O)cc2C)c(C)c1 returned KDM5B inhibitor inactive and IP6K1 inhibitor -12.
Screening COc1ccccc1N1CCN(S(=O)(=O)c2ccc(F)c(C(=O)Nc3ccc(C)c(F)c3)c2)CC1 returned KDM5B inhibitor inconclusive, IP6K1 inhibitor -28* and IP6K1 inh cnf 3%.
`Cc1ccc(NC(=O)/C(C#N)=C/c2cc(C)n(-c3ccc(Br)cc3)c2C)cc1C` gave KDM5B inhibitor inconclusive, IP6K1 inhibitor -29* and IP6K1 inh cnf -11%.
`CN(C)C[C@@H]1CN(C2CCOCC2)C[C@H]1NC(=O)c1ccc2ccccc2n1` gave KDM5B inhibitor inconclusive and IP6K1 inhibitor 4.
Screening O=C(COC(=O)c1cc([N+](=O)[O-])ccc1Cl)c1cc2ccccc2o1 returned KDM5B inhibitor inactive.
`C[S+](=O)([O-])N1CCC(Cn2ccc3c(N4CCOCC4)nc(-c4cncnc4)cc32)CC1` gave KDM5B inhibitor inconclusive and IP6K1 inhibitor -15.
For O=C(COc1cc(O)c2c(=O)cc(-c3ccccc3)oc2c1)NCc1ccc(F)cc1 the results were KDM5B inhibitor inactive.
O=C(Nc1cccc(F)c1)N1CCCC2(C1)Nc1cccnc1NC2=NCc1ccccc1 (configuration not stated) was read as KDM5B inhibitor inconclusive and IP6K1 inhibitor 8.
For COc1ccc(F)cc1-c1cccc(C(=O)NCC(=O)NC2CCN(Cc3ccccc3)CC2)c1 the results were IP6K1 inhibitor 2.
Screening CN(C)c1cc(=O)c2ccnc(-c3cccc(C(F)(F)F)c3)c2o1 returned KDM5B inhibitor inactive, IP6K1 inhibitor -33* and IP6K1 inh cnf inconclusive.
O=C(N[C@H]1CCN2C(=O)c3cc(-c4ccc(F)cc4F)ccc3NC(=O)[C@@H]2C1)c1cccs1 was read as KDM5B inhibitor inactive and IP6K1 inhibitor 6.
`CC(C)CCN1CCOc2cc(C(=O)NCc3cccs3)ccc2C1` gave KDM5B inhibitor inactive and IP6K1 inhibitor -13.
For Cc1nn(-c2ccccc2)c2c1C(C(C)C)N(C1CCN(C(=O)Cc3cccc(Cl)c3)C1)C2=O (configuration not stated) the results were IP6K1 inhibitor 3.
For CC(=O)Nc1cccc(-c2cn(C)c(=O)n3cc(CN4CCNC(=O)C4)nc23)c1 the results were KDM5B inhibitor inactive and IP6K1 inhibitor -7.
`Cc1noc(C)c1-c1cc2cc(CN(C)C)oc2c(NCC(C)C)n1` gave KDM5B inhibitor inactive and IP6K1 inhibitor -11.
O=C(NCCc1ccc(F)cc1)C1CCCCN1Cc1ccc(-c2ccsc2)cc1 (configuration not stated) was read as IP6K1 inhibitor 10.
`Cc1ccc(-c2nnn3c2nc(N2CCC(C)CC2)c2ccccc23)cc1` gave KDM5B inhibitor inconclusive, IP6K1 inhibitor -29* and IP6K1 inh cnf -9%.
For CCC(=O)c1cc(-c2ccc(Cl)cc2)n(-c2ccc(S(N)(=O)=O)cc2)c1C the results were IP6K1 inhibitor -34* and IP6K1 inh cnf inconclusive.
Screening C=CCNC(=O)N[C@H]1C[C@H]2C(=O)Nc3ccc(-c4cccs4)cc3C(=O)N2C1 returned KDM5B inhibitor inconclusive and IP6K1 inhibitor 8.
`O=C1Nc2ccc(-c3cccc(C(F)(F)F)c3)cc2C(=O)N2CCN(C(=O)NC3CCCCC3)C[C@H]12` gave KDM5B inhibitor inconclusive and IP6K1 inhibitor -17.
For O=C(NCCc1ccccc1)c1cc2n(n1)CC(c1ccc3c(c1)OCO3)OC2 (configuration not stated) the results were KDM5B inhibitor inconclusive and IP6K1 inhibitor 8.
COc1cccc(-c2cc(C(=O)NCc3cccnc3)c3cnn(C)c3n2)c1 was read as IP6K1 inhibitor -15.
For CN(C)C(=O)N1CCC2(CC1)CC(c1cccc(C(F)(F)F)c1)=NO2 the results were IP6K1 inhibitor 21.
Screening Cc1cn2nc(C(=O)Nc3ccc(Cl)cc3C)cc2c(N(C)Cc2ccccc2)n1 returned KDM5B inhibitor inactive and IP6K1 inhibitor 16.
`Cc1cn2nc(-c3nc(C4CCCN(C(=O)c5cccs5)C4)no3)cc2c(=O)[nH]1` (configuration not stated) gave KDM5B inhibitor inactive and IP6K1 inhibitor 1.
O=C(Nc1cccnc1)c1cc(-c2ccccc2F)cc2c1OCCN2Cc1cccnc1 was read as KDM5B inhibitor 35µM*, IP6K1 inhibitor -49* and IP6K1 inh cnf inconclusive.
Screening COc1ccc(C(=O)N2CCC(C3CCN(C)CC3)C2)cc1F (configuration not stated) returned KDM5B inhibitor inactive and IP6K1 inhibitor -3.
For COc1cncc(-c2cc(C(=O)NCc3cccnc3)c3c(c2)N(C)CCO3)c1 the results were KDM5B inhibitor inactive, IP6K1 inhibitor -28* and IP6K1 inh cnf inconclusive.
`COCCNc1oc(-c2ccc(COc3ccc(OC)cc3)o2)nc1C#N` gave KDM5B inhibitor inactive and IP6K1 inhibitor -13.
Screening CC(=O)NC1CCN(c2nccc(Nc3ccc(C)cc3)n2)CC1 returned IP6K1 inhibitor 12.
Screening S=C(NCCc1ccccc1Cl)Nc1ccc(Cl)c(Cl)c1 returned KDM5B inhibitor inactive.
Screening COc1cccc(CN2CCC(Cn3c(C)cnc3-c3ccccc3)CC2)c1OC returned IP6K1 inhibitor 1.
For Cc1nnc2ccc(N3CCN(C(=O)c4cccc(Cl)c4)CC3)nn12 the results were IP6K1 inhibitor 5.
Screening O=C(NCc1cccc(F)c1)C1CCCN(Cc2cccc(-c3ccc(F)cc3F)c2)C1 (configuration not stated) returned IP6K1 inhibitor -9.
`CCC(=O)N1CCCC(Cc2nc(C3CCOCC3)no2)C1` (configuration not stated) gave KDM5B inhibitor inactive and IP6K1 inhibitor 4.
For O=C(CSc1ccc2c(c1)OCCCO2)c1ccc[nH]1 the results were KDM5B inhibitor inactive.
COC(=O)[C@@H]1Cc2ncn(Cc3ccc(OC)cc3)c2CN1CCCc1ccccc1 was read as KDM5B inhibitor inconclusive and IP6K1 inhibitor 0.
Screening Oc1ccc(/C=C/c2cc(O)cc(O)c2)cc1 returned IP6K1 inhibitor -60* and IP6K1 inh cnf 9.2µM*.
For COc1ccc(C(=O)NC2CCCN(c3ccc4nnc(C)n4n3)C2)cc1 (configuration not stated) the results were IP6K1 inhibitor -2.
`CC(Oc1ccccc1)C(=O)Nc1ccccc1C(=O)OCc1cc(=O)n2nc(C3CC3)sc2n1` (configuration not stated) gave KDM5B inhibitor inactive, IP6K1 inhibitor -27* and IP6K1 inh cnf 0%.
For Cn1cc(-c2cc(=O)c3ccnc(Nc4ccc5[nH]ccc5c4)c3o2)cn1 the results were KDM5B inhibitor inactive, IP6K1 inhibitor -38* and IP6K1 inh cnf inconclusive.
For CC(=O)/C=C/c1c(C)oc2ccccc12 the results were KDM5B inhibitor inactive.
For CC(=O)c1ccc(N2CCN(S(=O)(=O)c3cc(-c4noc(C)n4)ccc3C)CC2)cc1 the results were KDM5B inhibitor inactive and IP6K1 inhibitor 5.
Screening CN(Cc1cccs1)c1cc(C2CC(O)C2)ncn1 (configuration not stated) returned KDM5B inhibitor inactive and IP6K1 inhibitor 0.
Cc1ccc2nc(C)cc(C(=O)N3CCC(c4cc(CC(=O)O)[nH]n4)CC3)c2c1 was read as KDM5B inhibitor inactive and IP6K1 inhibitor 1.
`Cn1ccc2c(C(=O)NCCc3cnc[nH]3)nc(-c3cccc(CO)c3)cc21` gave KDM5B inhibitor inactive and IP6K1 inhibitor 25.
For O=[N+]([O-])c1ccccc1/C=C/C=N/Nc1nc(Cl)c(Cl)cc1Cl the results were KDM5B inhibitor inactive.
Screening c1cncc(-c2cc(-c3cccc(N4CCOCC4)c3)cn3cncc23)c1 returned KDM5B inhibitor inconclusive and IP6K1 inhibitor -12.
COc1ccc(Cl)cc1C(=O)Nc1c(NC2CCCCC2)c2ccccc2oc1=O was read as KDM5B inhibitor inactive.

High-throughput results as filed in PubChem BioAssay.
